Test results: the supplement of paper PMC6555819

test system: VDR:RXRa (NR concentration 270 nM, RXRa partner concentration 90 nM); assay: PBM binding z-score (relative to random genomic background probes); higher = stronger binding; sequences stand for … in GC…GCGATTGACAGCGTAGAATGAAGG
Procedure: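 Protein-binding microarray (Agilent 4x180K custom design, double-stranded 60-nt probes: 5' GC cap, 34-nt variable region, 24-nt constant primer region; full probe sequence given). Purified or IVT nuclear receptor:RXRα heterodimers (3:1 NR:RXRα, mostly 270:90 nM) or homodimers were incubated for 1 h in PBS with 2% milk and no ligand, then detected with Alexa488 antibodies. Fluorescence from o1-orientation probes (~5 replicates averaged) was converted to z-scores against 500 random hg19 background probes. Variable regions are seed direct-repeat (DR0–DR5) sites, all their single-nucleotide variants and half-site ablations.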

| Sequence | PBM binding z-score |
| --- | --- |
| CCGAGTAGGTTACGACGGGGCATTCAGTGCGAAT | 1.49 |
| TCATATAGGTCAAAGGTGAAAGTCGGTGTGGTAA | 4.65 |
| CCTTACAGGTCAAGGTTATAGCACGGGTGGTACG | 3.41 |
| AGTCAAAGTTCACTAGGCAACGTAAGATTCAGCT | 3.13 |
| AGTCAAAGGTCAGGACGAGGTAACGTAAAGCACG | 4.83 |
| TCTAGTTGGTCGCGGAGGTCACACACGACGGGTA | 4.55 |
| TCGACTAGGTTACGGGGGCATTCAGGGATGAAGA | 4.04 |
| TAGCCAAGGTCATTCAGGGGCCAGTATAGAAAGC | 5.28 |
| CTATGTAGTTTAAGGGGGTCATTCAGTTTGAAAG | 6.94 |
| CGAACTAAGTCACCAGGACAGTGAAGAGGTTGGA | -0.118 |
| TAGCCTAGGTCATAGGGCCAGTATAGTACGCATC | 1.96 |
| AATACAGGGTCACTAGGCCCGAGTAGGTACGAAT | 3.96 |
| CGAACTAGGTCACCAGGATAGTGAAGAGGTTGGA | 1.93 |
| CGTCGGAGGACAGAAGGTCAGAGCTGTCCGCTTT | 0.797 |
| CGTCCAAGGTCAATTCTAGGTCAGTGAAAGCATT | 4.61 |
| TCGAGTAGGTGACGGGGGCATTCAGGGATGAAGA | 3.36 |
| CGAACTAGGTCAACGGACAGTGAAAGGCGACGTA | 1.12 |
| CCTAGTTGGTCAGGAGGTCACAAACCGGATATGA | 3.4 |
| CCGAGTCGGTTACGAGGGGGCATTCAGTGCGAAT | 3.65 |
| ATAGAAAGGTCGAAGGTGAGTATACCCACCCGAA | 2.88 |

| Sequence | PBM binding z-score |
| --- | --- |
| CCGAGTAGGTTACGCGGGGGCATTCAGTGCGAAT | 5.48 |
| CTATGTAGGTTAAGGGGGTCGTTCAGTTTGAAAG | 6.43 |
| TCGAGTAGGTTACGGGGGAATTCAGGGATGAAGA | 1.25 |
| TCATATAGGTTAAGGTGAAAGTCGAACGATATGA | 0.985 |
| GCTCGGAGGACAAGGTCAGGGCTTTGTCCGTAGA | 1.64 |
| CCGACGGGGGCAAGGTTACCATAACGCACAGCCA | 3.01 |
| CCGAGTAGGTTCCGAGGGGGCATTCAGTGCGAAT | 4.09 |
| ATATGTAGGTGAGGGTCATTCAGAAAGTAGGGAA | 3.42 |
| GCTGCTAGGTCAACTGAAGGTCAGCTAAAGCTCG | 4.15 |
| ATATATAGGTTAGGGTCATTCAGAAAGTAGGGAA | 4.75 |
| ATCGAAAAGTCGAAGGTGAGTATACCCACCCGAA | -0.47 |
| CCTTACGGGTCACGGGGTTATAGCACGACGAGCG | 5.75 |
| CGAACTAGGTCCTTGACAGGACAGTGAATAGTAA | -0.351 |
| ACTAGTTGGTCAGCTGAGGTCACACACAATTCGG | 4.67 |
| CGTCAAAGTTCAACTAAGGTAACGTATAGCACGC | 4.92 |
| CCTCGGAGGACAACAGGATGTCAGAGCTGCCAGA | -0.45 |
| ACATGTAGGTTAGGGTCATTCAGAAAGTAGGGAA | 4.52 |
| CCTAGCAGACCAATCTGGGTCACTCAAGGCTTGA | 0.199 |
| ATCGAAAGGTCGAGGAGGTGAGTATACACCGTTT | 4.25 |
| TCGAGTAGGTTACGGGGGCATTCAGGGATGAAGA | 4 |
